Laboratory results taken from PubChem BioAssay (NCI).
Compounds without any hit were thinned out: in the full panel of roughly 83,000, 20% have a hit.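 The test compound was applied at a single concentration to cells in 96-well plates for 48 hours, and percent growth was recorded.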 Calls of active or inactive are those of the source. How the source made its calls: active means growth percent below 10; inactive means the rest.

How the values were obtained:
Test in all cases: NCI-60 one-dose screen, 48 h (100 = growth as untreated, 0 = no growth, -100 = all killed)
Settings in all cases: 10 µM unless noted
[1] = system: HCT-15 colon
[2] = system: HT29 colon
[3] = system: SNB-19 CNS
[4] = system: U251 CNS
[5] = system: PC-3 prostate
[6] = system: SK-MEL-5 melanoma
[7] = system: UACC-62 melanoma
[8] = system: LOX IMVI melanoma
[9] = system: SK-MEL-2 melanoma
[10] = system: EKVX NSCLC
[11] = system: SN12C renal
[12] = system: UO-31 renal
[13] = system: TK-10 renal
[14] = system: ACHN renal
[15] = system: CAKI-1 renal
[16] = system: A498 renal
[17] = system: MOLT-4 leukemia
[18] = system: SK-MEL-28 melanoma
[19] = system: CCRF-CEM leukemia

Measured: growth

CCN(CC)c1ccc2[nH]c3c(C(N)=O)cc(=O)c(=O)c=3oc2c1
active: [1] 1.73% | [2] 5.89% | [4] -4.95% | [6] -84.7% | [7] -24.4% | [8] 3.27% | [9] -19.4% | [10] -10.4% | [11] -4.55% | [12] -28.8% | [13] 2.91% | [14] -8.77% | [15] -33.2% | [17] 1.5%
inactive: [3] 17.6% | [5] 13.4% | [16] 46.2%

COc1ccc(-c2ccc(-c3ccc(-c4ccc(C(=N)N)cc4)s3)s2)cc1OC
inactive: [3] 87.7% | [4] 46.4% | [5] 70.6% | [6] 93.8% | [7] 94.1% | [18] 93% | [9] 105% | [11] 91.7% | [12] 74.4% | [14] 95.5% | [15] 93.2% | [16] 48.6% | [17] 14.6%
active: [1] -68.8% | [2] -60.2% | [10] -8.09% | [13] -78.8%

CCOC(=O)CN1/C(=N/c2sc3c(c2C(=O)OCC)CCN(C(=O)OCC)C3)SC(=O)/C1=C\C(=O)OC
inactive: [1] 58.6% | [2] 61.2% | [3] 91.5% | [4] 85.3% | [5] 71.6% | [6] 99.7% | [7] 92.8% | [18] 109% | [9] 97.9% | [10] 93.1% | [11] 85.7% | [12] 73.6% | [13] 99% | [14] 95% | [15] 86.6% | [16] 93.3% | [19] 27.7% | [17] 53.8%

CC(C)(C)n1cc(-c2ccnc(NCCCNS(=O)(=O)c3ccc(Br)cc3)c2)c(-c2cccc(O)c2)n1
active: [1] -47.3% | [2] 1.23% | [18] -32.1% | [17] 6.97%
inactive: [3] 48.7% | [4] 29.5% | [5] 16.9% | [6] 15.1% | [7] 42.9% | [9] 19% | [10] 50.1% | [11] 42.9% | [12] 39% | [13] 90.1% | [14] 33.1% | [15] 36.7% | [16] 35.1% | [19] 25.5%

Oc1ccc(Cl)cc1-c1cc(-c2ccc(F)cc2)n[nH]1
inactive: [1] 30% | [2] 98.7% | [3] 77.6% | [4] 63.8% | [5] 63.8% | [6] 45.2% | [7] 59.2% | [8] 61.3% | [10] 50.6% | [11] 66.6% | [12] 37.5% | [13] 114% | [14] 74.3% | [15] 50.4% | [16] 69.6% | [17] 60.9%

CC(=O)c1cc2c(N)c(C(=O)Nc3cccc4c3OCCO4)sc2nc1C
active: [16] 8.65%
inactive: [1] 97.3% | [2] 103% | [3] 93.2% | [4] 99.4% | [5] 91.4% | [6] 95.3% | [7] 67.8% | [8] 97.5% | [9] 67.1% | [10] 102% | [11] 103% | [12] 90.2% | [13] 104% | [14] 104% | [15] 71.7% | [19] 96.7% | [17] 97.4%

O=[N+]([O-])c1ccc(Sc2ncccn2)c([N+](=O)[O-])c1
active: [12] 1.15% | [19] -37.2% | [17] -25.8%
inactive: [1] 38.9% | [2] 62.2% | [3] 99.3% | [4] 78.6% | [5] 32.9% | [6] 76.7% | [7] 60.7% | [18] 71.9% | [9] 48.5% | [10] 65.8% | [11] 58.5% | [13] 53.7% | [14] 27.8% | [16] 72.5%

Cc1cc(N/N=C/c2nc(-c3ccccc3)oc2C)c2cc(Br)ccc2n1
inactive: [1] 43.6% | [2] 65.6% | [3] 91.2% | [4] 38.5% | [5] 79.5% | [6] 103% | [7] 88.3% | [18] 26% | [9] 106% | [10] 107% | [11] 32.3% | [12] 78.1% | [13] 101% | [14] 89.9% | [16] 66.1% | [19] 27.7% | [17] 50.5%

Cc1ccc(-c2nc(C(Cl)Cl)n3nc(-c4ccccc4)cc3n2)cc1
inactive: [3] 27.4% | [6] 78.5% | [18] 85.9% | [9] 55.9% | [10] 35.3% | [11] 70.4% | [12] 46.9% | [16] 77.8% | [17] 103%
active: [1] -26.8% | [2] -43.6% | [4] -42.1% | [5] -13% | [7] -8.44% | [14] 3.72% | [15] 4.32%

CCOC(=O)c1ccc(NC(=O)N2CC(C)OC(C)C2)cc1 (stereo unspecified)
active: [12] 4.84%
inactive: [1] 96.2% | [2] 101% | [3] 93.2% | [4] 97.4% | [5] 103% | [6] 99.7% | [7] 87.6% | [8] 96% | [9] 113% | [10] 108% | [11] 97.4% | [13] 125% | [14] 96.7% | [16] 80.6% | [19] 102%

C=COC(=O)CCCCCCCCC
inactive: [1] 113% | [2] 100% | [3] 97.6% | [4] 105% | [5] 102% | [6] 107% | [7] 99.2% | [18] 106% | [9] 108% | [10] 94.1% | [11] 106% | [12] 85.7% | [13] 109% | [14] 104% | [15] 92.8% | [16] 96.4%

O=[N+]([O-])c1ccc(C(c2ccccc2)c2ccccc2)cc1
inactive: [1] 86.4% | [2] 84.4% | [3] 96.9% | [4] 102% | [5] 94.1% | [6] 96.7% | [7] 85.5% | [8] 69.7% | [9] 110% | [10] 94.8% | [11] 92% | [12] 80.4% | [13] 96.4% | [14] 90.3% | [16] 91.3% | [19] 97.8% | [17] 95.2%

Cc1[nH]c2ccc(F)cc2c1CCNC(=O)C1CCN(C(=O)c2ccccc2)C1 (stereo unspecified)
inactive: [1] 93.4% [25 µM] | [2] 101% [25 µM] | [3] 93.2% [25 µM] | [4] 92.8% [25 µM] | [5] 79.9% [25 µM] | [6] 82.2% [25 µM] | [7] 93.3% [25 µM] | [18] 95.1% [25 µM] | [9] 113% [25 µM] | [10] 80.5% [25 µM] | [11] 95% [25 µM] | [12] 77.1% [25 µM] | [13] 86.9% [25 µM] | [14] 96.3% [25 µM] | [15] 77.1% [25 µM] | [16] 43.8% [25 µM] | [17] 91.6% [25 µM]

N=C(N)c1ccc(-c2ccc(-c3ccc(-c4cccs4)s3)s2)cc1
inactive: [1] 101% | [2] 95% | [3] 97.5% | [4] 91.2% | [5] 89% | [6] 91.4% | [7] 93.3% | [18] 102% | [9] 108% | [10] 90.1% | [11] 93.7% | [12] 93% | [13] 95.3% | [14] 102% | [15] 106% | [16] 20.6% | [17] 98%
active: [19] -47.8%

CN(C)CC(C(=O)c1ccccc1)c1ccccc1 (stereo unspecified)
inactive: [3] 84.4% | [4] 59.8% | [5] 38.3% | [6] 64.2% | [7] 34.8% | [18] 61% | [9] 34.7% | [10] 89.6% | [11] 31.2% | [12] 41.3% | [16] 99.7%
active: [1] -37.7% | [2] -17.4% | [13] -20% | [14] -41.5% | [15] -2.87%

Cc1[nH]c2ccc(F)cc2c1CCNC(=O)C1CCN(C(=O)c2ccccc2)CC1
inactive: [1] 94.4% [25 µM] | [2] 95.2% [25 µM] | [3] 86.3% [25 µM] | [4] 90.7% [25 µM] | [5] 71% [25 µM] | [6] 76% [25 µM] | [7] 82.5% [25 µM] | [18] 96.4% [25 µM] | [9] 98.9% [25 µM] | [10] 77.9% [25 µM] | [11] 94.5% [25 µM] | [12] 67.6% [25 µM] | [13] 91.1% [25 µM] | [14] 97% [25 µM] | [15] 68.2% [25 µM] | [16] 56.2% [25 µM] | [17] 88% [25 µM]
